# From article PMC11062922 (Nature Chemical Biology, 2023)
# Read-outs that look alike come from different tables or passages of the source.
# How the values were obtained:
# Parameters in all cases: species or system human, MV4-11 + K-562 + COLO205 + SK-N-BE2 + OVCAR-8
# [1] = tested on: DDR1; details: read-out: apparent Kd; compound concentrations:100 nM and 1000 nM (sheet 'Samples'); n = 1
# [2] = tested on: DDR2; details: read-out: apparent Kd; compound concentrations:100 nM and 1000 nM (sheet 'Samples'); n = 1
# [3] = tested on: DYNC1LI1; details: read-out: apparent Kd; compound concentrations:100 nM and 1000 nM (sheet 'Samples'); n = 1
# [4] = tested on: FLT3; details: read-out: apparent Kd, n = 1
# [5] = tested on: RET; details: read-out: apparent Kd; compound concentrations:100 nM and 1000 nM (sheet 'Samples'); n = 1
# [6] = tested on: CSNK2A1;CSNK2A3; details: read-out: apparent Kd, compound concentrations: 100 nM and 1000 nM (sheet 'Samples'), n = 1
# [7] = tested on: CSNK2A2; details: read-out: apparent Kd, compound concentrations: 100 nM and 1000 nM (sheet 'Samples'), n = 1
# [8] = tested on: PRKAA2; details: read-out: apparent Kd; compound concentrations: 100 nM and 1000 nM (sheet 'Samples'), CATDS: 0.28519609584928202; n = 1
# [9] = tested on: FECH; details: read-out: apparent Kd; compound concentrations: 100 nM and 1000 nM (sheet 'Samples'), CATDS: 0.167574298527637; n = 1
# [10] = tested on: NQO2; details: read-out: apparent Kd; compound concentrations: 100 nM and 1000 nM (sheet 'Samples'), CATDS: 0.179467556500614; n = 1
# [11] = tested on: CSNK1D; details: read-out: apparent Kd; compound concentrations: 100 nM and 1000 nM (sheet 'Samples'), CATDS: 0.46855924192133103; n = 1
# [12] = tested on: PBK; details: read-out: apparent Kd; compound concentrations: 100 nM and 1000 nM (sheet 'Samples'), CATDS: 0.53596365658376799; n = 1
# [13] = tested on: EPHA1; details: read-out: apparent Kd; compound concentrations: 100 nM and 1000 nM (sheet 'Samples'), CATDS: 0.11031803480288301; n = 1
# [14] = tested on: IRAK3; details: read-out: apparent Kd; compound concentrations: 100 nM and 1000 nM (sheet 'Samples'), CATDS: 0.28099060866519798; n = 1
# [15] = tested on: NTRK1; details: read-out: apparent Kd; compound concentrations: 100 nM and 1000 nM (sheet 'Samples'), CATDS: 8.3524015841862198E-2; n = 1
# [16] = tested on: PIP4K2C; details: read-out: apparent Kd; compound concentrations: 100 nM and 1000 nM (sheet 'Samples'), CATDS: 8.5254217094438201E-2; n = 1
# [17] = tested on: RIPK2; details: read-out: apparent Kd; compound concentrations: 100 nM and 1000 nM (sheet 'Samples'), CATDS: 0.49931357158944301; n = 1
# [18] = tested on: STK10; details: read-out: apparent Kd; compound concentrations: 100 nM and 1000 nM (sheet 'Samples'), CATDS: 9.3066944796260806E-2; n = 1
# [19] = tested on: TGFBR2; details: read-out: apparent Kd; compound concentrations: 100 nM and 1000 nM (sheet 'Samples'), CATDS: 0.10303622443246301; n = 1
# [20] = tested on: DAPK3; details: read-out: apparent Kd; compound concentrations:100 nM and 1000 nM (sheet 'Samples'); n = 1
# [21] = tested on: EGFR; details: read-out: apparent Kd; compound concentrations:100 nM and 1000 nM (sheet 'Samples'); n = 1
# [22] = tested on: HSP90B1; details: read-out: apparent Kd; compound concentrations:100 nM and 1000 nM (sheet 'Samples'); n = 1
# [23] = tested on: IRAK1; details: read-out: apparent Kd; compound concentrations:100 nM and 1000 nM (sheet 'Samples'); n = 1
# [24] = tested on: CSNK1G1; details: read-out: apparent Kd; compound concentrations: 100 nM and 1000 nM (sheet 'Samples'), CATDS: 0.44433796545528997; n = 1
# [25] = tested on: PKM; details: read-out: apparent Kd, compound concentrations: 100 nM and 1000 nM (sheet 'Samples'), n = 1
# [26] = tested on: DCTPP1; details: read-out: apparent Kd; compound concentrations: 100 nM and 1000 nM (sheet 'Samples'), CATDS: 8.8642199403974303E-2; n = 1
# [27] = tested on: GSK3A; details: read-out: apparent Kd; compound concentrations: 100 nM and 1000 nM (sheet 'Samples'), CATDS: 0.126367112680837; n = 1
# [28] = tested on: GSK3B; details: read-out: apparent Kd; compound concentrations: 100 nM and 1000 nM (sheet 'Samples'), CATDS: 0.11758336701376999; n = 1
# [29] = tested on: HSP90AA1; details: read-out: apparent Kd; compound concentrations: 100 nM and 1000 nM (sheet 'Samples'), CATDS: 0.187388385432427; n = 1
# [30] = tested on: HSPE1; details: read-out: apparent Kd; compound concentrations: 100 nM and 1000 nM (sheet 'Samples'), CATDS: 0.293791169928867; n = 1
# [31] = tested on: PGK1; details: read-out: apparent Kd; compound concentrations: 100 nM and 1000 nM (sheet 'Samples'), CATDS: 0.43205738676527899; n = 1
structure (smiles),measurement,setting,value
COC(=O)Nc1nc2cc(Oc3ccc(NC(=O)Nc4cc(C(F)(F)F)ccc4F)cn3)ccc2[nH]1.COC(=O)Nc1nc2cc(Oc3ccc(NC(=O)Nc4cc(C(F)(F)F)ccc4F)cn3)ccc2[nH]1.Cl.Cl [GW681170A],potency estimated from few doses,[1],278 nM
same,potency estimated from few doses,[2],1460 nM
same,potency estimated from few doses,[3],1830 nM
same,potency estimated from few doses,[4]; compound concentrations:100 nM and 1000 nM (sheet 'Samples'),1240 nM
same,potency estimated from few doses,[5],461 nM
CC1=C(C(=O)Nc2ccc3[nH]ncc3c2)C(c2ccc(F)cc2)NC(=O)N1 (stereo not drawn) [GSK180736A],potency estimated from few doses,[6]; CATDS: 0.33639720251881999,978 nM
same,potency estimated from few doses,[7]; CATDS: 0.39667360391151801,718 nM
same,potency estimated from few doses,[8],1410 nM
O=C1N=C(NCCc2ccc(Br)cc2)S/C1=C\c1ccc2ncccc2c1 [RO4508334-000],potency estimated from few doses,[6]; CATDS: 0.17522676424385999,1740 nM
same,potency estimated from few doses,[7]; CATDS: 0.185061390376627,1520 nM
same,potency estimated from few doses,[9],1950 nM
same,potency estimated from few doses,"[4]; compound concentrations: 100 nM and 1000 nM (sheet 'Samples'), CATDS: 0.42553970171458699",345 nM
same,potency estimated from few doses,[10],1640 nM
Cn1c(-c2ccncc2)c(-c2ccc(F)cc2)c2ncccc21 [RO1155240-000],potency estimated from few doses,[11],2250 nM
same,potency estimated from few doses,[12],1720 nM
COc1cc(Nc2nccc(Nc3ccc4c(C)n[nH]c4c3)n2)cc(OC)c1OC [GW612286X],potency estimated from few doses,[6]; CATDS: 8.5666768683209493E-2,1870 nM
same,potency estimated from few doses,[7]; CATDS: 9.4804106529145699E-2,1370 nM
same,potency estimated from few doses,[13],909 nM
same,potency estimated from few doses,[14],122 nM
same,potency estimated from few doses,[15],2040 nM
same,potency estimated from few doses,[16],1900 nM
same,potency estimated from few doses,[17],46.6 nM
same,potency estimated from few doses,[18],1450 nM
same,potency estimated from few doses,[19],1090 nM
Cl.O=S1CCN(Cc2ccc(-c3ccc4ncnc(Nc5ccc(OCc6ccccc6)c(F)c5)c4c3)o2)CC1 [GW576924A],potency estimated from few doses,[20],1760 nM
same,potency estimated from few doses,[21],28.8 nM
same,potency estimated from few doses,[22],1100 nM
same,potency estimated from few doses,[23],1540 nM
Cn1cc(-c2ccc3c(c2)CCN3C(=O)Cc2cccc(C(F)(F)F)c2)c2c(N)ncnc21 [GSK2606414A],potency estimated from few doses,[1],1550 nM
COc1cccc(NC(=O)Nc2ccc(C)c(-c3ccc(C(=O)Nc4ccncc4)cc3)c2)c1 [GSK1398474A],potency estimated from few doses,[24],1890 nM
same,potency estimated from few doses,[25]; CATDS: 0.57160468415719301,1140 nM
Cn1cc(C2=C(c3cn(C)c4ccc(Cl)cc34)C(=O)NC2=O)c2ccccc21 [RO0317621-000],potency estimated from few doses,[26],2010 nM
same,potency estimated from few doses,[27],423 nM
same,potency estimated from few doses,[28],544 nM
same,potency estimated from few doses,[29],137 nM
same,potency estimated from few doses,[30],52.8 nM
same,potency estimated from few doses,[31],27.6 nM
same,potency estimated from few doses,[25]; CATDS: 9.7600585068996298E-2,1180 nM
COc1cccc(-n2ncc3c(N/N=C/c4ccc(C)cc4)ncnc32)c1 [GW829877X],potency estimated from few doses,[7]; CATDS: 1,1940 nM
